High-throughput results as filed in PubChem.
Rows were chosen to be rich in hits. Some 4.3% of all compounds tested hit in one or more screens of this group.
ADAM10 inh – inhibitors of human ADAM10. O14672. recombinant ADAM10, EDANS/DABCYL FRET peptide cleavage, 3 h. inhibition, % at 7 µM. 0.62% of 370,000 active;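 active = inhibition above a per-campaign cutoff equal to the mean of compounds falling between control-based bounds plus 3 SD, cut at about 20% in these data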
HGIII-sPLA2 inh – Blocks human group III sPLA2 activity | QFRET BODIPY PC-A2 liposome hydrolysis, fluorescence | 0.56% of 370,000 active | Q9NZ20 | inhibition, % at 12.2 µM | AID 743126;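 active = inhibition above mean plus 3 SD of compounds lying within the high and low control bounds, cut at about 19% in these data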
ADAM17 inh – ADAM17 inhibition, QFRET primary screen. P78536. recombinant ADAM17, EDANS/DABCYL FRET peptide cleavage. inhibition, % at 6.95 µM. 0.83% of 370,000 active;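 active = inhibition above the mean of compounds lying between control limits plus 3 SD, set per campaign, cut at about 8.5% in these data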
GRIN3A LBD mod – modulators (binders) of human NR3A ligand-binding domain. NR3A LBD differential scanning fluorimetry, Tm shift; 0% = protein alone, 100% = glycine-bound protein. Tm shift relative to glycine control, % at 25 µM. 2.5% of 340,000 active. AID 1259313;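 active = melting temperature shift of at least 10% of the positive control shift, at one fixed dose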
FAS TE block – FAS thioesterase (human) inhibition. recombinant FAS-TE, OMFH fluorogenic substrate, fluorescence endpoint. P49327. 0.67% of 360,000 active. inhibition, % at 15 µM;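 active = compounds whose normalised, plate-corrected inhibition of enzyme fluorescence in the single-dose primary screen is 50% or more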
ADAM10 ctr – inhibits human ADAM10 in ADAM17 exosite counter-screen | AID 743256 | inhibition, % at 6.95 µM | 47% of 2,900 active | shares compounds with ADAM17 inh | recombinant ADAM10, EDANS/DABCYL FRET peptide cleavage, 3 h;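 active = mean inhibition over the triplicate runs exceeds the activity threshold set in the earlier primary screen, cut at about 20% in these data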
ADAM17 confirm – confirmation of inhibitors of human ADAM17; shares compounds with ADAM17 inh; recombinant ADAM17, EDANS/DABCYL QFRET peptide cleavage; inhibition, % at 6.95 µM; 65% of 2,900 active;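 active = mean inhibition across replicates above the hit cutoff set in the primary screen, cut at about 8.5% in these data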
Numbers stand for hits; n = inactive; x = no result given.

SMILES	ADAM10 inh	HGIII-sPLA2 inh	ADAM17 inh	GRIN3A LBD mod	FAS TE block	ADAM10 ctr	ADAM17 confirm
C=CCOc1ccc(CNc2nn[nH]n2)cc1	n	n	9.1	n	n	n	n
Cc1ccc(S(=O)(=O)N(C)CC(=O)NNC(=O)Cc2ccccc2F)cc1	n	n	11.3	n	n	n	10.6
Fc1ccc(-c2cc(-c3nnc4sc(-c5ccco5)nn34)[nH]n2)cc1	n	n	n	x	x	x	x
CC1CCCCN1S(=O)(=O)c1ccc(S(=O)(=O)N(Cc2ccccc2)Cc2ccco2)cc1 (configuration not stated)	n	n	16	n	n	20	12
COC(=O)[C@]12C[C@H](CC(=O)N3CCSCC3)C(=O)N(CCc3ccc(OC)c(OC)c3)C1=C[C@H](COCc1ccccc1)O[C@@H]2C	n	n	n	x	x	x	x
COc1ccc(CCN(Cc2ccccn2)C(=S)Nc2ccccc2Cl)cc1OC	n	n	8.7	n	n	n	n
c1ccc(Cc2cnc(N3CCN(Cc4ccc5c(c4)OCCO5)CC3)nc2)cc1	n	n	10.6	x	x	n	n
O=C(Nc1ccc(N2CCCC2)cc1)c1cc(Cl)ccc1Cl	n	n	n	n	n	x	x
Cc1ccc(C2NC(=S)NC3=C2C(=O)CCC3)cc1 (configuration not stated)	n	n	n	n	n	x	x
Cn1cc(-c2cccc3[nH]cc(-c4ccccc4)c23)c2ccccc21	n	n	n	x	x	x	x
COc1ccc(S[C@]2(C(=O)N3CCN(c4ncccn4)CC3)CC(=O)N(c3ccccc3)[C@@H]2c2ccc(OC)cc2)cc1	n	n	n	x	x	x	x
CC(C)c1ccc(NC(=O)C2CCCN(S(=O)(=O)c3ccc4c(c3)C(C)(C)C(=O)N4C)C2)cc1 (configuration not stated)	n	n	9.6	n	n	n	8.8
O=C(c1ccccc1NS(=O)(=O)c1ccc(F)cc1)N1CCCCC1	n	n	n	n	n	x	x
O=C(NNC(=S)NCc1ccccc1)c1cccc([N+](=O)[O-])c1	n	n	13.1	n	n	n	n
CC1=C(C(=O)N2CCOCC2)CC(CC(=O)NCc2cccc3ccccc23)C(=O)N1Cc1ccc(C(C)(C)C)cc1 (configuration not stated)	n	n	9.0	x	n	n	n
COc1ccc(Cl)cc1NC(=S)NCCC(c1ccccc1)c1ccccc1	n	n	9.8	18	n	20	n
O=C(C1CCCN1S(=O)(=O)c1ccccc1[N+](=O)[O-])N1CCN(c2ccccc2)CC1 (configuration not stated)	n	n	n	x	x	x	x
COc1cccc(NC(=O)CSc2nncn2N)c1	n	n	9.7	n	n	n	n
Nc1ccc2nc(CCCCCCCCc3nc4ccc(N)cc4[nH]3)[nH]c2c1	n	n	13	n	n	n	n
COC(=O)C1=C(C)N(Cc2ccc(C(F)(F)F)cc2)C(=NCc2ccc(OC)cc2)NC1c1ccccc1C(F)(F)F (configuration not stated)	n	n	n	x	x	x	x
Cn1cc([N+](=O)[O-])c(C(=O)Nc2cc(Oc3ccccc3)cc([N+](=O)[O-])c2)n1	n	n	n	n	n	x	x
O=C(CSc1nc(Nc2ccccc2)nc(N2CCOCC2)n1)Nc1cccc([N+](=O)[O-])c1	n	n	10	17	n	38	22
Cc1cccc(C)c1-n1nnnc1C(c1ccccc1)N1CCN(C/C=C/c2ccccc2)CC1 (configuration not stated)	n	n	9.4	x	n	n	10
N#Cc1ccc(C23CC4(C2)[C@H](CN(Cc2ccc(-c5ccccc5)cc2)[C@@H]4c2ccccc2)C3c2ccc(Cl)nc2)cc1 (some centres not stated)	n	n	12.6	n	n	n	n
COc1ccc(C(NC(=O)/C=C/c2ccco2)c2ccc(OC)c(OC)c2)cc1 (configuration not stated)	n	n	n	n	n	x	x
O=S1(=O)c2c(cccc2N2CC[C@@H](O)C2)O[C@@H]2CCN1C2	n	n	n	x	x	x	x
CCOC(=O)CC[C@@H]1CC[C@]2(CCCN(S(=O)(=O)C3CCCCC3)C2)O1	n	n	n	x	x	x	x
CCC1CCCCN1CCCNC(=O)c1ccc2c(c1)N(Cc1c(F)cccc1Cl)C(=O)CS2 (configuration not stated)	n	n	n	n	n	x	x
Fc1ccc(NCc2n[nH]c(=S)n2Cc2ccccc2)cc1	n	n	11	n	n	n	n
